Source: PubChem (National Center for Advancing Translational Sciences (NCATS))
The list is not random: actives were taken first. Their share in the collection is about 10%.
GLS inhibitor – qHTS for Inhibitors of Glutaminase (GLS); GLS enzymatic activity, qHTS titration; Potency, µM (series often up to 45.5 µM), for inactives: top-dose activity change, negative = inhibition, usual class: inhibitors; Glutaminase kidney isoform, mitochondrial (Homo sapiens), O94925; AID 624170, 2012; actives 0.21% (n = 410,000); note: % is set by controls: 0 for no effect and ±100 for the full control effect
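Assay buffer: 45 mM KH2PO4 pH 8.2, 0.02% Tween-20. hKGA acts on L-glutamine (1 mM solution added); product glutamate is reported by an oxidase/peroxidase Amplex Red coupling, with fluorescence taken at baseline and 30 min.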
G9a block – qHTS Assay for Inhibitors of Histone Lysine Methyltransferase G9a; AID 504332, 2011; Potency, µM (doses to about 102 µM), for the others: at the highest dose activity, negative = inhibition, usual class: inhibitors; Histone-lysine N-methyltransferase EHMT2 (Homo sapiens), Q96KQ7; actives 8.8% (n = 350,000); G9a H3K9 monomethylation, AlphaScreen, 2 h; note: % is set by controls: 0 for no effect and ±100 for the full control effect; nearly all actives have a fitted effect of over 75% in size
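Step 1: enzyme (final 20 nM) with compound, 15 min RT. Step 2: substrate peptide 500 nM and SAM 20 uM, 2 h RT. Step 3: anti-H3K9me1 antibody and AlphaScreen beads, 10 min, then plate read.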
JMJD2A Tudor inh – qHTS Assay for Inhibitors of JMJD2A-Tudor Domain. Potency, µM (series often up to 114 µM), for the others: at the top dose activity change, negative = inhibition, hits mostly inhibitors. Lysine-specific demethylase 4A (Homo sapiens), O75164. actives 4.4% (n = 390,000). AID 504339, 2011. AlphaScreen JMJD2A-Tudor / H3K4me3 peptide binding; note: % is set by controls: 0 for no effect and ±100 for the full control effect; nearly all actives have a fitted effect of over 50% in size
BAZ2B inh – qHTS Assay for Inhibitors of BAZ2B | Bromodomain adjacent to zinc finger domain protein 2B (Homo sapiens), Q9UIF8 | AID 504333, 2011 | AlphaScreen BAZ2B-H3K14Ac peptide displacement | actives 4.4% (n = 360,000) | Potency, µM (titrated, usually from 114 µM), for the others: at the highest dose activity change, negative = inhibition, usual class: inhibitors; note: % is set by controls: 0 for no effect and ±100 for the full control effect; nearly all actives have a fitted effect of over 60% in size
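AlphaScreen displacement of biotin-H3(5-23)K14Ac peptide (50 nM final) from BAZ2B (50 nM final) in PBS pH 7.4, 0.01% Tween-20; complex preformed 30 min RT, then compounds (top 110 uM) 30 min RT, beads 20 min dark.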
HP1b binding inh – HTS for Inhibitors of HP1-beta Chromodomain Interactions with Methylated Histone Tails. AlphaScreen HP1-beta / biotin-H3K9me3 peptide binding. Potency, µM (titrated, usually from 114 µM), inactives show top-dose activity change, negative = inhibition, actives largely listed as inhibitors. actives 0.56% (n = 390,000). AID 540317, 2011; note: nearly all actives have a fitted effect of over 70% in size
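HP1-beta protein (50 nM final) preincubated 30 min at room temperature with biotinylated H3(1-18)K9me3 peptide (50 nM) in PBS pH 7.4, 0.01% Tween-20, then compound added for 30 min. AlphaScreen streptavidin donor/nickel chelate acceptor beads (10 ug/mL final), 30 min dark, luminescence read.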
Starred values were filed as active, the others as inactive; u = inconclusive; x = not tested or not shown; [ ] = another dose, or the depositor's remark. Calls come from the whole dose curve; as a rule, active = well fitted curve in the direction sought with a large enough effect; inconclusive = small, poorly fitted or top-dose-only effect, or another doubt; inactive = no such curve, though single readings can be large; an effect the other way counts as inactive or inconclusive. Potency is the fitted concentration of half-maximal effect.

SMILES	GLS inhibitor	G9a block	JMJD2A Tudor inh	BAZ2B inh	HP1b binding inh
Oc1ccccc1/C=N/NC1=NCCCCC1	25.8%	x	-13.4%	10.2%	44.0%
Cc1ccc2c(c1)C(=O)C(=O)N2CCOc1ccccc1	-14.2%	44.7µM*	u	u	u
Cc1cc2ccccn2c1C(=O)c1nc(N2CCOCC2)ncc1Cl	-1.6%	70.8µM*	u	u	-21.5%
CC1(C)OC(=O)C(=Cc2ccc(-c3ccc(Cl)c(C(=O)O)c3)o2)C(=O)O1	u	14.1µM*	u	79.4µM*	19.2%
CN1CCN(c2nc3cc(C(F)(F)F)ccc3n3cccc23)CC1	14.0%	23.8µM*	u	x	-4.4%
Cc1ccc(OCC(=O)NN=C2c3ccccc3-c3ccccc32)cc1	-15.0%	10.2%[59 µM]	u	-1.1%	-9.3%
O=C(CN1CCN(c2ccccc2O)CC1)NCCCc1ccccc1	5.01µM*	-45.1%	-17.4%	x	10.5%
c1ccc(Cc2nn3c(C4COc5ccccc5O4)nnc3s2)cc1 (stereo unspecified)	u	5.01µM*	-32.0%	-22.9%	-31.0%
O=C(Nc1nc2ccc(S(=O)(=O)N3CCCCC3)cc2s1)c1ccncc1	1.4%	-6.0%[12.7 µM]	-17.9%	23.3%	56.3%
CN(C)c1ccc(/C=[N+](\[O-])C(C)(C)/C=N/O)cc1	45.6%	u	50.1µM*	-3.8%	20.2%
Cc1ccc(-c2nc(SCC(=O)c3c(N)n(C)c(=O)n(C)c3=O)n[nH]2)cc1	1.5%	18.1%[12.7 µM]	-5.4%	-0.1%	13.6%
CN(C)c1ccc(N=Nc2cccc(F)c2)cc1	-11.6%	10µM*	8.91µM*	4.47µM*	6.31µM*
CC(Sc1nc2sccc2c(=O)n1-c1ccccc1)C(N)=O (stereo unspecified)	-5.3%	-15.0%	-4.9%	0.6%	-18.4%
Cc1ccc(Nc2nnc(SC3CCOC3=O)s2)cc1 (stereo unspecified)	0.0%	10µM*	-18.2%	10.1%	28.8%
CC1(C)CC(=O)C2=C(C1)O[C@@]1(c3ccsc3)Cc3cc(C#N)ccc3C2O1	x	-11.8%[2.33 µM]	x	-6.6%[22.9 µM]	x
COc1ccc(C2c3c(-c4ccccc4O)n[nH]c3C(=O)N2Cc2ccco2)cc1 (stereo unspecified)	-20.2%	-36.5%[59 µM]	u	35.5µM*	-14.8%
CCCC(=O)Nc1nnc(SCc2cc(=O)n3cccc(C)c3n2)s1	8.6%	1.5%[59 µM]	-6.2%	1.4%	26.9%[57 µM]
COc1cc(/C=C/c2cc[n+](C)cc2)ccc1OCC(=O)Nc1ccccc1	-1.0%	12.6µM*	-9.4%	-21.4%	13.5%
CCCC1C(c2ccco2)NC(c2ccco2)CC1(C)O (stereo unspecified)	20.8%	6.31µM*	3.55µM*	x	u
Cc1ccc(Cn2c(CCNC(=O)C(C)C)nc3ccccc32)cc1	1.0%	5.7%[59 µM]	5.7%	-29.2%	63.6%
COc1cc2c(C(=O)OCCN(C)C)c(CSc3ccccc3)n(C)c2cc1Br	11.4%	-24.4%	-30.5%	-20.6%	-2.7%
CCc1nc2c(OCc3ccc(C#N)cc3)cccn2c1N(C)C(=O)c1cccs1	-0.5%	x	x	x	x
Cn1c(NCCCO)nc2c1c(=O)n(Cc1cccc(F)c1)c(=O)n2C	11.3%	3.8%[59 µM]	-6.5%	-13.1%	4.2%
Cc1cc(C(=O)Nc2ccccc2N2CCOCC2)ccc1[N+](=O)[O-]	-3.8%	17.8%[59 µM]	-24.7%	-8.6%	-7.6%
O=C(COC(=O)CCNS(=O)(=O)c1ccccc1)NC(=O)c1ccccc1	6.1%	-9.8%[2.33 µM]	-12.4%	15.2%	15.9%
Cc1cccc(Nc2nnc(SC/C(O)=C(\C#N)c3nc4ccccc4[nH]3)s2)c1	15.8%	15.8µM*	-16.6%	-32.6%	0.6%
CCOC(=O)N1CCc2c(sc(NCc3ccc(OCC)cc3)c2C(=O)Nc2ccc(OC)cc2OC)C1	-9.7%	7.94µM*	u	-37.1%	-3.9%
O=C(NC1CCCCC1)c1cc(-c2ccco2)on1	0.2%	-3.8%	-8.3%	1.1%	25.5%
